The text below walks through data of PubChem BioAssay (NCI).

This is part of a sample that, as a whole, favours compounds with a hit. Of some 83,000 tested, about 20% had one in any assay.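 Note: values are percent growth. 100 is the growth of untreated cells, values between 100 and 0 indicate rising inhibition; between -100 and 0 indicates cell death.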 Values without a mark were called inactive. The source made the active and inactive calls. How the source made its calls: active means growth percent below 10; inactive means the rest.

Test systems include SK-MEL-2 melanoma; EKVX NSCLC; SN12C renal; UO-31 renal; TK-10 renal; ACHN renal; CAKI-1 renal; A498 renal; CCRF-CEM leukemia; MOLT-4 leukemia.
Experiment in all cases: NCI-60 one-dose screen, 48 h (100 = growth as untreated, 0 = no growth, -100 = all killed)
Holding throughout (conditions): 10 µM unless noted

On to `COc1cc2c3c(c4c5ccccc5[nH]c4c2c(OC)c1OC)C(=O)N(O)C3=O`, for which the growth with SK-MEL-2 melanoma was 85.6%; in the test on EKVX NSCLC, 97.1%; in the test on SN12C renal, 46.6%; with UO-31 renal, 10%; with TK-10 renal, 80.1%; in the test with ACHN renal it was 20.6%. The growth in the test with CAKI-1 renal is 36%; with A498 renal, -16.8% (active); with CCRF-CEM leukemia, 18%; with MOLT-4 leukemia, 1.38% (active).
With `CC(=O)c1c(C)[nH]c(-c2nc3ccc(N4CCN(C)CC4)cc3[nH]2)c1-c1ccc(OCC2CCOCC2)cc1`, the growth was 53.3% in the test on SK-MEL-2 melanoma; 35.6% in the test on EKVX NSCLC; 39.9% in the test on SN12C renal; 6.97% (active) in the test with UO-31 renal; -5.8% (active) in the test on TK-10 renal; 19.2% in the test on ACHN renal. The growth is 12.4% with CAKI-1 renal, 30.8% in the test on A498 renal, 30.9% in the test with CCRF-CEM leukemia and 47.5% with MOLT-4 leukemia.
On to `O=C(NO)c1ccc(Cn2c(=O)n(CCc3ccc(O)cc3)c(=O)c3ccccc32)cc1`, for which the growth in the test with SK-MEL-2 melanoma was 74.5%; in the test on EKVX NSCLC, 76.7%; in the test with SN12C renal, 79%; in the test on UO-31 renal, 88.6%; in the test with TK-10 renal, 84.7%; in the test on ACHN renal it was 91.1%. For the same compound, the growth was 95.2% with CAKI-1 renal, 45.7% with A498 renal, 9.36% (active) with CCRF-CEM leukemia and 15.9% in the test with MOLT-4 leukemia.
`C(=C\c1c[nH]c2ccccc12)/c1ccc2ccccc2n1`: the growth was 86.5% in the test on SK-MEL-2 melanoma; 70.8% in the test with EKVX NSCLC; 51.4% in the test with SN12C renal; 23.6% with UO-31 renal; 114% in the test on TK-10 renal; 89.9% in the test on ACHN renal. Also, the growth in the test with CAKI-1 renal is 60.7%; with A498 renal, 120%; in the test with CCRF-CEM leukemia, 14.9%; in the test with MOLT-4 leukemia, 12.4%.
For `Cc1ccc(S(=O)(=O)Nc2ccc(-c3cc(-c4cccc(F)c4)c(C#N)c(N)n3)cc2)cc1`, the growth in the test on SK-MEL-2 melanoma is 17.1%; in the test on EKVX NSCLC, 51.6%; in the test on SN12C renal, 11.5%; with UO-31 renal it was -88.2% (active); with TK-10 renal, -70.8% (active); with ACHN renal it was -71.9% (active). Also, the growth is 10.9% with CAKI-1 renal, 68.1% in the test on A498 renal, 7.69% (active) in the test on CCRF-CEM leukemia and 9.77% (active) with MOLT-4 leukemia.
On to `Cn1c2c(Cl)c(Cl)ccc2c2c(C#N)c[nH]c(=O)c21`, for which the growth with SK-MEL-2 melanoma was 97.3%; in the test on EKVX NSCLC it was 98.9%; in the test on SN12C renal, 95.9%; in the test on UO-31 renal, 89.9%; in the test with TK-10 renal, 119%; in the test on ACHN renal, 93.4%. Besides, the growth is 71.1% in the test with CAKI-1 renal, 89.5% with A498 renal, 39.2% in the test on CCRF-CEM leukemia and 95.7% with MOLT-4 leukemia.
Take `C[C@@H](Oc1ccc(C(=O)NS(=O)(=O)C(C)(C)C)cc1C(F)(F)F)c1ccc(Oc2ccccc2)cn1`: the growth in the test with SK-MEL-2 melanoma was 38.2%; in the test on EKVX NSCLC it was 65%; in the test on SN12C renal, 61.2%; in the test on UO-31 renal, 58.8%; in the test on TK-10 renal it was 79.1%; with ACHN renal, 61.8%. Besides, the growth was 38.8% in the test on CAKI-1 renal, -0.737% (active) in the test with A498 renal, 25.9% in the test with CCRF-CEM leukemia and 57.3% in the test with MOLT-4 leukemia.
For the compound `C#CCN=C[C@]12CC[C@@H](C(=C)C)[C@@H]1[C@H]1CC[C@@H]3[C@@]4(C)CCC(=O)C(C)(C)[C@@H]4CC[C@@]3(C)[C@]1(C)CC2`, the growth was 91.7% with SK-MEL-2 melanoma; 68.3% with EKVX NSCLC; 55.1% in the test with SN12C renal; -78.2% (active) with UO-31 renal; 104% with TK-10 renal; 75.7% with ACHN renal. For the same compound, the growth in the test with CAKI-1 renal was 45%; in the test with A498 renal it was 91.9%; in the test on CCRF-CEM leukemia, 61.3%; in the test with MOLT-4 leukemia it was 42.6%.
For `COc1cc2nc(Cl)nc(Nc3cccc(C(=O)/C=C/c4ccc(Cl)cc4)c3)c2cc1OC`, the growth was 96.4% in the test on SK-MEL-2 melanoma; 71.7% in the test with EKVX NSCLC; 70.5% in the test with SN12C renal; 57.1% in the test with UO-31 renal; 149% in the test with TK-10 renal; 56% with ACHN renal. Also, the growth in the test with CAKI-1 renal was 51.9%; in the test with A498 renal, 77.3%; with CCRF-CEM leukemia, 19.4%; with MOLT-4 leukemia, 33.5%.
Consider `N#CC1=C(N)Oc2c(c(N)nn2-c2ccccc2)C1c1ccc(Cl)cc1Cl` (stereo not given), for which the growth in the test with SK-MEL-2 melanoma was 101%; in the test on EKVX NSCLC, 91.2%; with SN12C renal it was 99.5%; in the test on UO-31 renal it was 73.8%; in the test with TK-10 renal, 123%; with ACHN renal, 99%. Further, the growth in the test on CAKI-1 renal was 90.1%; in the test on A498 renal, 90.7%; with CCRF-CEM leukemia it was 95.6%; in the test on MOLT-4 leukemia it was 88.3%.
`COc1ccccc1-n1cnc(N)c1C(=O)c1cc(OC)c(OC)c(OC)c1`: the growth in the test with SK-MEL-2 melanoma was 57.1%; in the test on EKVX NSCLC, 55.3%; with SN12C renal, 62.3%; in the test with UO-31 renal, 55.2%; in the test with TK-10 renal it was 80.8%; with ACHN renal, 58.6%. The growth in the test on CAKI-1 renal was 39.8%; with A498 renal, 26.6%; with CCRF-CEM leukemia, 24.2%; in the test on MOLT-4 leukemia, 50.8%.
For `C=C(C)[C@@H]1CC[C@]2(C(=O)N3CCN(CC)CC3)CC[C@]3(C)[C@H](CC[C@@H]4[C@@](C)(CCC(=O)N5CCN(CC)CC5)[C@H](C(=C)C)CC[C@]43C)[C@@H]12`, the growth was 90.2% in the test on SK-MEL-2 melanoma; 52.5% with EKVX NSCLC; 66.9% with SN12C renal; 28.2% with UO-31 renal; 49.6% with TK-10 renal; -49.8% (active) in the test on ACHN renal. Further, the growth in the test on CAKI-1 renal is -15.3% (active); with A498 renal, 92.6%; with CCRF-CEM leukemia it was 49.4%; with MOLT-4 leukemia it was 34%.
As for `Cn1c2ccccc2c2c3c(c4c5cccnc5[nH]c4c21)C(=O)N(O)C3=O`, the growth in the test with SK-MEL-2 melanoma is 97.5%; in the test with EKVX NSCLC, 85.9%; in the test on SN12C renal, 22.6%; in the test on UO-31 renal it was 31%; with TK-10 renal, 97.4%; with ACHN renal, 17.8%. In addition, the growth in the test with CAKI-1 renal was 24%; in the test with A498 renal it was 109%; in the test on CCRF-CEM leukemia, 13.2%; in the test with MOLT-4 leukemia it was 0.301% (active).
As for `Clc1cc(Cl)cc(Nc2ccc3c(OCCCN4CCOCC4)cccc3n2)c1`, the growth in the test with SK-MEL-2 melanoma is 87.8%; in the test on EKVX NSCLC, 62.2%; in the test with SN12C renal, 76.1%; in the test on UO-31 renal, 28.6%; with TK-10 renal, 80.5%; in the test on ACHN renal, 49.9%. Also, the growth is 56.6% with CAKI-1 renal, 59.8% with A498 renal, 29.5% in the test on CCRF-CEM leukemia and 22.5% in the test on MOLT-4 leukemia.
As to `CC(=O)c1c(C)[nH]c(-c2nc3ccc(N4CCN(C)CC4)cc3[nH]2)c1-c1ccc(N(C)C)cc1`, the growth with SK-MEL-2 melanoma was 64.3%; in the test on EKVX NSCLC, 34.5%; in the test with SN12C renal it was 48.2%; in the test on UO-31 renal, 7.2% (active); with TK-10 renal it was -6.31% (active); in the test on ACHN renal it was 19.8%. Further, the growth with CAKI-1 renal was 10.3%; in the test on A498 renal, 6.38% (active); in the test on CCRF-CEM leukemia, 36.3%; with MOLT-4 leukemia, 45.5%.
